How the values were obtained:
Assay in all cases: log2 ratio of Biotin-Ahx-Ub-VS probe labelling (fragment/DMSO); higher = less target engagement (more negative = stronger competition), active = hit call of the paper (q ≤ 0.05, log2 ratio ≤ -1)
Settings in all cases: compound concentration: 200 uM; treatment time: 3 h
ALG13 = molecular target: T1, ALG13 (UniProt Q9NP73)
T1 sequence (whole entry): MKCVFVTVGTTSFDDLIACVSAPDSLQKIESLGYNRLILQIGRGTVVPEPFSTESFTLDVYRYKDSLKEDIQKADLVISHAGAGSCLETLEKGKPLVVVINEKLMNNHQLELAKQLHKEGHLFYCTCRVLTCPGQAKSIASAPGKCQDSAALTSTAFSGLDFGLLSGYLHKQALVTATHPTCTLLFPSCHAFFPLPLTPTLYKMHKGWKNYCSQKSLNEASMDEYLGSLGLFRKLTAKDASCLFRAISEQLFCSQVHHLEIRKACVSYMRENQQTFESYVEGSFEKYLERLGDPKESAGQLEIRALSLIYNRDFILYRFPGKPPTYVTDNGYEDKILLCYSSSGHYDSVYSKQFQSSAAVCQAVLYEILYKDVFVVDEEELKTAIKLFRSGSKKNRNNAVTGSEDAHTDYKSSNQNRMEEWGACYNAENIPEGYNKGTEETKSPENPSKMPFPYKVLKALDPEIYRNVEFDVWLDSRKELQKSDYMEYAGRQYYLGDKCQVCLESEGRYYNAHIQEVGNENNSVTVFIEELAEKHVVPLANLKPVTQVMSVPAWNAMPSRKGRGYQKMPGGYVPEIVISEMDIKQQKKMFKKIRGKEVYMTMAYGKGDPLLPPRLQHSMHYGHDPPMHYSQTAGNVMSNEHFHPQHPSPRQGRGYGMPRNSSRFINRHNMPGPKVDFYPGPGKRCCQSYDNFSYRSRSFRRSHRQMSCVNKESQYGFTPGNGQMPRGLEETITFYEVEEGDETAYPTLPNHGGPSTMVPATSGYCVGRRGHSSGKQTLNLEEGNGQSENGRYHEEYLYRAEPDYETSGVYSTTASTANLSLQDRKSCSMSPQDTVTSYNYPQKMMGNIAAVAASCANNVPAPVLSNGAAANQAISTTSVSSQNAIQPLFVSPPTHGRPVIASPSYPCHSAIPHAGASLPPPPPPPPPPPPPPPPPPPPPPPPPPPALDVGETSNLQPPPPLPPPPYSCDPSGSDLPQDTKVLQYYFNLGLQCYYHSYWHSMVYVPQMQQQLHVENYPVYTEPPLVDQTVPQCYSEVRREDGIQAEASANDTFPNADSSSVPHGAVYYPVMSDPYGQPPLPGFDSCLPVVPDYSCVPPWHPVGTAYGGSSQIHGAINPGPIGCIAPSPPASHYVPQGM
Method in brief: (§1)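 HEK293T lysate (495 µg per sample, in Tris/CHAPS/IGEPAL buffer with protease inhibitors) was exposed in triplicate for 3 h to fragment at 200 µM or to vehicle, then to Biotin-Ahx-Ub-VS at 0.5 µM final for 1 h. Labelled DUBs were enriched on NeutrAvidin, digested with LysC and trypsin, and analysed by diaPASEF LC-MS/MS. Spectronaut label-free quantities were normalised to the global median, and values are average log2 ratios of fragment over vehicle from an unpaired t-test. Only proteins with ≥2 unique peptides were used.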

ATXN3 = ATXN3 (UniProt P54252)
ATXN3, sequence (P54252 whole entry): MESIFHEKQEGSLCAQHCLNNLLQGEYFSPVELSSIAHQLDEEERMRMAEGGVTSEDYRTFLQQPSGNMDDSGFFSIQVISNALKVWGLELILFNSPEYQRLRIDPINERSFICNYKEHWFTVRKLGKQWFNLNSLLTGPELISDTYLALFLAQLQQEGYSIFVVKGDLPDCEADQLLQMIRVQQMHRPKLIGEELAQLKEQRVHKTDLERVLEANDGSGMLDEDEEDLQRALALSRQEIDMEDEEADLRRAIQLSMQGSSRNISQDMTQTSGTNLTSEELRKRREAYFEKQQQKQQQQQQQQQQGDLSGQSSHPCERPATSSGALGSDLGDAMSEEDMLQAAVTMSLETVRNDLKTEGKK
Method in brief: as §1

BAP1 = molecular target: T2, BAP1 (UniProt Q92560)
T2 sequence (whole entry): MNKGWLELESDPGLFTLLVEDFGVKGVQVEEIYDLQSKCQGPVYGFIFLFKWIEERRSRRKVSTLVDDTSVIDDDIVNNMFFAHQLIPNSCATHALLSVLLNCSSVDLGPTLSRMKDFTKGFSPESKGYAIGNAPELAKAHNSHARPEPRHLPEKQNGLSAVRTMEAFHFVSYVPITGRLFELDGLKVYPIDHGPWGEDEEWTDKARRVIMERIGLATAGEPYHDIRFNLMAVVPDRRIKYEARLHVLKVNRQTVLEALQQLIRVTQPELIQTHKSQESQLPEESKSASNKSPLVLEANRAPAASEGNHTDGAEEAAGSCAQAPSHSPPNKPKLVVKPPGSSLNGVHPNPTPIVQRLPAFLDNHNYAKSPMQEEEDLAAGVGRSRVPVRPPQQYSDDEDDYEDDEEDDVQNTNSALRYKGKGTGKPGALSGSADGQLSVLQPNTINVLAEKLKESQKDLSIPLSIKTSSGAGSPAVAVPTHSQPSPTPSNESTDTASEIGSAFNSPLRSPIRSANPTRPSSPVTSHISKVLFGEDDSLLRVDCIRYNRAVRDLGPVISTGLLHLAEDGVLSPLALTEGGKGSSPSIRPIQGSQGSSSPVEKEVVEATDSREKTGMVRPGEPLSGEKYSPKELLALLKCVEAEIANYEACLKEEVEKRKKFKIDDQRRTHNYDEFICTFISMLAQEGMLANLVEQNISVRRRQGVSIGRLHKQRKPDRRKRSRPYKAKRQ
Method in brief: as §1

EIF3F = EIF3F (UniProt O00303)
EIF3F, sequence (O00303 whole entry): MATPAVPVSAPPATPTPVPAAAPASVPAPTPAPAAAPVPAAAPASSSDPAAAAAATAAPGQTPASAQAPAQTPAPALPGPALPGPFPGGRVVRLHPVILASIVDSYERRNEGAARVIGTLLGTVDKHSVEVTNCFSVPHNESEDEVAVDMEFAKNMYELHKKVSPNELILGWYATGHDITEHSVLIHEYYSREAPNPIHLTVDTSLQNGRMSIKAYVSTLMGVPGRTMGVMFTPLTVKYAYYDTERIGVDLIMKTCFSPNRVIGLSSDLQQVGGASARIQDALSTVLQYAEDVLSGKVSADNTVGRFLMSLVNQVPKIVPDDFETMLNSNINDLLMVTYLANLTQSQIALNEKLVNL
Method in brief: as §1

EIF3H = EIF3H (UniProt O15372)
EIF3H, sequence (O15372 whole entry): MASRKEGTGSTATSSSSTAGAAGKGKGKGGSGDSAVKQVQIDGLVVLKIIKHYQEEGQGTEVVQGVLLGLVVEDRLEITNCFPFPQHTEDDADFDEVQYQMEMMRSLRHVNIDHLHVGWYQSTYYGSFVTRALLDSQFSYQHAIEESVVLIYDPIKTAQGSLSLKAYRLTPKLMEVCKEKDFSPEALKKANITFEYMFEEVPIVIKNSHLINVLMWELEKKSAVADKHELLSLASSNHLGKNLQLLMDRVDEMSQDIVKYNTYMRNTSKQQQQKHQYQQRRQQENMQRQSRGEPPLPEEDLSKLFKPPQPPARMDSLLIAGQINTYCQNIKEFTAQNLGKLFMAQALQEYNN
Method in brief: as §1

FAM105A = molecular target: T3, FAM105A (UniProt Q9NUU6)
T3 sequence (whole entry): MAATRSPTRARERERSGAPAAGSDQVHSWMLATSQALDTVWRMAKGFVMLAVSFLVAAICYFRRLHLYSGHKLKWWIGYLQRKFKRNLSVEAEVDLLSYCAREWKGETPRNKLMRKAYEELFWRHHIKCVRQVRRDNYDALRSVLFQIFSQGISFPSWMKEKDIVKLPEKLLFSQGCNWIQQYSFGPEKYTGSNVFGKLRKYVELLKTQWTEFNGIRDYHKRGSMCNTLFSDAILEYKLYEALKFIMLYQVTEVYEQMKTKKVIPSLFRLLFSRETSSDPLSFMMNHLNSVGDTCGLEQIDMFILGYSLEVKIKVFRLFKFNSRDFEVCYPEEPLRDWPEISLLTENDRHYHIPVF
Method in brief: as §1

OTUB1 = OTUB1 (UniProt Q96FW1)
OTUB1, sequence (Q96FW1 whole entry): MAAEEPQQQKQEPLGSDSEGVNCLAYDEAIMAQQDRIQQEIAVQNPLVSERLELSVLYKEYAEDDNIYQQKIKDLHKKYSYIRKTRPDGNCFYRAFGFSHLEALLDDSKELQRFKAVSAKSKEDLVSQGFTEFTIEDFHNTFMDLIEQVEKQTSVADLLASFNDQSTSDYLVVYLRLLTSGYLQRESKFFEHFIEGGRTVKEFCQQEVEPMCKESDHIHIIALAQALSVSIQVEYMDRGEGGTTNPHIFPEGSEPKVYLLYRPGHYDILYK
Method in brief: as §1

OTUD4 = molecular target: T4, OTUD4 (UniProt Q01804)
T4 sequence (whole entry): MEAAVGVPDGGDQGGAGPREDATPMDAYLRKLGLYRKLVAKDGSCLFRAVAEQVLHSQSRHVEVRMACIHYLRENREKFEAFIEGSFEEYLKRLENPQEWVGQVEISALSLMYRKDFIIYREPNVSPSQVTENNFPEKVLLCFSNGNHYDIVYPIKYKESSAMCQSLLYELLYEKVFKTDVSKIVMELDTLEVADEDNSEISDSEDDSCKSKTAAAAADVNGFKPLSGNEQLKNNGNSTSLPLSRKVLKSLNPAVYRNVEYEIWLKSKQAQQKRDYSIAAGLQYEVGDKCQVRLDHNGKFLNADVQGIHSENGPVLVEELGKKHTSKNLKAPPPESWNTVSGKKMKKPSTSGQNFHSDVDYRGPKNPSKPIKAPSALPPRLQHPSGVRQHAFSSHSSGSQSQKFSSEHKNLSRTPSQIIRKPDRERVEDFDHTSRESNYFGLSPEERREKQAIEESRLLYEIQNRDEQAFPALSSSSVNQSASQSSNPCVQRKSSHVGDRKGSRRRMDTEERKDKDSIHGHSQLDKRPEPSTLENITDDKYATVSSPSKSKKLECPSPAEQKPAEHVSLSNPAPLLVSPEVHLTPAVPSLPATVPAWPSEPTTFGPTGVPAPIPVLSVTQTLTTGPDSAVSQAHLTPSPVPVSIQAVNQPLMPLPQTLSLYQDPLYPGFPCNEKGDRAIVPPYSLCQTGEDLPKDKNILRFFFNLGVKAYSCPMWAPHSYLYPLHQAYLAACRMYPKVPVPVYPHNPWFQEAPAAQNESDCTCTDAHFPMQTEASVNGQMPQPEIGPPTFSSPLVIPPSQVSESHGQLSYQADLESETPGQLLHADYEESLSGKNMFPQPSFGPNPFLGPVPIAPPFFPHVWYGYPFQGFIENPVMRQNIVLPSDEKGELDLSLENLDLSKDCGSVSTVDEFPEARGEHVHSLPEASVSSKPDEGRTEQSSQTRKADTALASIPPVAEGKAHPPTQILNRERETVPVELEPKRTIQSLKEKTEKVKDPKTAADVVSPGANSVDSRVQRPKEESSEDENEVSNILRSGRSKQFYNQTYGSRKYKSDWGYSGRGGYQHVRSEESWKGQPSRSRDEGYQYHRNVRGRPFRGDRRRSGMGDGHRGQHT
Method in brief: as §1

OTUD5 = molecular target: T5, OTUD5 (UniProt Q96G74)
T5 sequence (whole entry): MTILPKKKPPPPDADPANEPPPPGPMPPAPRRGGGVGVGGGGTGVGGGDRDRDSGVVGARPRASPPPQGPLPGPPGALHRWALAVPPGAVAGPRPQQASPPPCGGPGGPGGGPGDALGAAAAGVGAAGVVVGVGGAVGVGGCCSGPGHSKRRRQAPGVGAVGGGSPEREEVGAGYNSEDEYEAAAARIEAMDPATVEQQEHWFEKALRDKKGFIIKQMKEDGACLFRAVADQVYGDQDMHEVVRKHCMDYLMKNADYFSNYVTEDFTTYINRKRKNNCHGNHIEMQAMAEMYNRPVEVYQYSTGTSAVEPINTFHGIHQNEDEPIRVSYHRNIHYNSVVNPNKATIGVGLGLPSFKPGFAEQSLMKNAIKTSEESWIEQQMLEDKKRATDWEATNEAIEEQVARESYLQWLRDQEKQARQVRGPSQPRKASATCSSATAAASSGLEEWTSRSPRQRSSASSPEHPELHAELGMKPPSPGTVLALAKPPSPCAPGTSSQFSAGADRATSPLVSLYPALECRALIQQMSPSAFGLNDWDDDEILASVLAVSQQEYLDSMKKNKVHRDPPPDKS
Method in brief: as §1

Measured: log2 ratio of Biotin-Ahx-Ub-VS probe labelling

CC(=O)C1CCCCN1C(=O)CCl (centres undefined)
inactive: ALG13 0.0431 | ATXN3 0.025 | BAP1 -0.0781 | EIF3F -0.0667 | EIF3H 0.304 | FAM105A 0.264 | OTUB1 0.0807 | OTUD4 0.0774 | OTUD5 -0.219

From the supplement of paper PMC11732987, “Enantioselective OTUD7B fragment discovery through chemoproteomics screening and high-throughput optimisation” (Communications Chemistry, 2025)
